These results are taken from PubChem BioAssay (NCATS).

Each structure is given as a SMILES string. Inconclusive results are not listed. Activity calls are given as the source filed them. The call rests on the fitted dose curve; in most records, active means well fitted inhibition curve with a large enough effect; inconclusive means small, poorly fitted or top-dose-only effect; inactive means flat fitted curve, though single readings scatter.
On the % scale 0 is the no-effect control and ±100 the full control effect; potency means the concentration at half of the fitted maximal effect.

This experiment deals with Calcium and integrin-binding protein 1 (Homo sapiens) (UniProt Q99828). Briefly: Primary qHTS for Identification of Calcium Integrin Binding Protein 1 (CIB1) Competitor (AID 1508620).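 On activity change, negative = inhibition: GST tagged CIB1 binding a fluorescein labelled alphaIIb integrin peptide tracer; top concentration of the series differs between compounds.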 The settings on record: CIB1-GST / FITC-alphaIIb peptide fluorescence polarization; series mostly up to 57.7 µM; activity change, negative = inhibition: at the top concentration. The text has this: Assay Provider: Ulhas P. Naik, PhD Sidney Kimmel Medical College Thomas Jefferson University, Philadelphia, PA Primary function of platelets is to maintain hemostasis. At the site of vascular injury, platelets adhere to adhesive proteins such as collagen and von Willebrand factor. Adherent platelets are activated and generate soluble platelet agonists such as thrombin, ADP and thromboxane A2. Following exposure of circulating platelets to these agonists, results in platelet shape change, granule secretion and activation of platelet integrin alphaIIb-beta3. Ligand binding to activated integrin alphaIIb-beta3 triggers outside-in signaling, leading to platelet aggregation, stabilization of platelet plug, and clot retraction. Upon atherosclerotic plaque rupture also causes platelet plug formation, which underlies a number of cardiovascular diseases such as myocardial infraction and stroke. A number of anti-platelet drugs such as aspirin, clopidogrel, prasugrel, vorapaxar, and eptifibatide are currently available to prevent the thrombotic complications. However, these anti-platelet agents have several limitations including inherent variability in individual responses, developing resistance, and serious bleeding side effects. For these reasons they are not suitable for long-term protection. Based on the experiences with current anti-platelet drugs, it appears that the most useful therapeutic approach is to intersect the secondary responses such as integrin outside-in signaling or recruitment of platelets by TxA2 and secreted ADP. Compounds, which can largely preserve the primary hemostatic function of platelets but inhibit secondary response will be most desired therapeutic agents for treatment of cardiovascular disease. CIB1 is a calcium integrin binding protein, which specifically interact with the alphaIIb subunit of integrin alphaIIb-beta3. Binding of CIB1 to alphaIIb regulates the outside-in signaling in platelets, which is needed for thrombus stabilization and thrombus growth. […] Therefore, we propose that discovery of a small molecule that can prevent the association of CIB1 and alphaIIb-beta3 will be a potential anti-platelet agent that can block the thrombus formation without undue effect on hemostasis. Reference: [1] Naik MU, Nigam A, Manrai P, et al. CIB1 deficiency results in impaired thrombosis: the potential role of CIB1 in outside-in signaling through integrin alpha IIb beta 3. J Thromb Haemost.
Sequence of Calcium and integrin-binding protein 1 (Homo sapiens) (Q99828 whole entry, looked up): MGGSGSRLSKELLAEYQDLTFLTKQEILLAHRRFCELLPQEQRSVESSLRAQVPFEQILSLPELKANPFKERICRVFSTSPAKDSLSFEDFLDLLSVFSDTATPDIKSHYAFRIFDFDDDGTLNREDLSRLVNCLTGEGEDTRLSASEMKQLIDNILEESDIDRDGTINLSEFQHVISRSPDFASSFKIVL
PROTOCOL TABLES SEQUENCE No. (1, 2, 3, etc.); […] (e.g., Cells, Incubation, Reagent, etc.); VALUE and DESCRIPTION. 1; Reagent; 3 uL; Protein or buffer (4/3x) 2; Compound; 46 nL; Control inhibitor / compound library 3; Time; 15 min; Room temperature incubation 4; Reagent; 1 uL; Fluorescent labeled peptide (4x) 5; Time; 1000 rpm; Centrifuge 6; Time; 15 min; Room temperature incubation 7; Detection; Ex 480/ Em 540; ViewLux Fluorescence Read NOTES (numbers refer to sequence above) 1; Protein Mixture: C1B1-GST (final concentrations of 1 uM). […] 3; Room temperature incubation. 4; Fluorescent Labeled Peptide: FITC-aIIb (final concentration of 100 nM). Sequence of alphaIIb peptide: Acetyl-[…]-FITC (purity is 95.83%). 5; Centrifuge 1000 rpm (164 g) for 15 seconds. 6; Room temperature incubation. 7; ViewLux Fluorescent Polization Read: excitation = 480(20) / emission = 540(25) S and P; FITC Dichroic mirror.
(In general: Quantitative high-throughput screening tests each substance at several concentrations.)
Regarding `COc1cc(Cl)cn2c(-c3cccc(NC4CNC4)n3)cnc12`, the “activity change, negative = inhibition” value is 0.591% (inactive).

For `NCc1c[nH]c(=S)n1[C@H]1CCc2c(F)cc(F)cc2C1`, the “activity change, negative = inhibition” value was 1.38% (inactive).

As to `C[C@@H]1C[C@H]2[C@@H]3CCC4=CC(=O)C=C[C@]4(C)[C@@]3(F)[C@@H](O)C[C@]2(C)[C@@]1(O)C(=O)CO`, the “activity change, negative = inhibition” value was 3.6% [at 114 µM] (inactive).

As for `OC[C@H]1O[C@@H](OCCc2ccc(O)cc2)[C@H](O)[C@@H](O)[C@H]1O`, the “activity change, negative = inhibition” value is 8.21% [at 114 µM] (inactive).

For the compound `OC[C@H]1O[C@@H](O[C@H]2[C@@H](O)[C@@](O)(CO)O[C@@H]2CO)[C@H](O)[C@@H](O)[C@@H]1O`, the “activity change, negative = inhibition” value is 4.17% (inactive).

Take `Cc1ccc(S(=O)(=O)Nc2nc3ccccc3nc2Nc2ccc3nsnc3c2)cc1`: the “activity change, negative = inhibition” value was -4.38% [at 30.2 µM] (inactive).

With `CNC(=O)[C@H](CC1=CN=C2C=CCC=C12)NC(=O)[C@@H](CC(=O)NO)CC(C)C`, the “activity change, negative = inhibition” value is 1.27% (inactive).

On to `COc1c(C)c2c(c(O)c1CC=C(C)CCC(=O)OCCN1CCOCC1)C(=O)OC2`, for which the “activity change, negative = inhibition” value is 2.68% (inactive).

In the case of `CCCCc1ccc(NS(=O)(=O)c2ccc(C)c(C(=O)N3CCN(c4cccc(C)c4C)CC3)c2)cc1`, the “activity change, negative = inhibition” value is -8.22% (inactive).

Regarding `CN[C@H]1[C@@H](O[C@@H]2[C@H](O[C@@H]3[C@@H](O)[C@@H](O)[C@@H](N=C(N)N)[C@@H](O)[C@@H]3N=C(N)N)O[C@H](C)[C@@]2(O)C=O)O[C@@H](CO)[C@@H](O)[C@H]1O`, the activity change, negative = inhibition was -2.24% [at 12.4 µM] (inactive).

With `NC1(C(=O)N[C@@H](CCO)c2ccc(Cl)cc2)CCN(c2ncnc3[nH]ccc23)CC1`, the Potency result is “inactive”.

For `CC=C(C(=CC)c1ccc(O)cc1)c1ccc(O)cc1`, the “activity change, negative = inhibition” value was 5.28% (inactive).

As to `Cc1cc(NC(=O)Nc2ccc(N(C)C)cc2)c2cc(F)cc(F)c2n1`, the “activity change, negative = inhibition” value is -7.42% (inactive).

As to `OC1CCC(Nc2ncc3nc(Nc4c(F)cc(F)cc4F)n([C@@H]4CCOC4)c3n2)CC1` (stereo not given in full), the “activity change, negative = inhibition” value was -3.74% (inactive).

As for `Nc1ccn([C@@H]2O[C@H](CO)[C@@H](O)[C@H]2O)c(=O)n1`, the “activity change, negative = inhibition” value is -1.01% (inactive).

On to `CCC=CC[C@H]1C(=O)CC[C@@H]1CC(=O)OC`, for which the “activity change, negative = inhibition” value is -4.28% (inactive).

Take `COc1cc2c(cc1OC)[C@@H]1Cc3ccc(OC)c(OC)c3CN1CC2`: the “activity change, negative = inhibition” value was -5.47% (inactive).

Take `COc1c(C)c2c(c(O)c1CC=C(C)CCC(=O)O)C(=O)OC2`: the “activity change, negative = inhibition” value is 1.54% (inactive).

With `C[C@@H](O[C@H]1OCCN(Cc2n[nH]c(=O)[nH]2)[C@@H]1c1ccc(F)cc1)c1cc(C(F)(F)F)cc(C(F)(F)F)c1`, the “activity change, negative = inhibition” value is -11.9% (inactive).

Turning to `CN1CCC[C@H]1CCO[C@](C)(c1ccccc1)c1ccc(Cl)cc1`, the “activity change, negative = inhibition” value is 0.142% (inactive).

For the compound `Cc1cc2c(cc1C1(c3ccc(C(=O)O)cn3)CC1)C(C)(C)CCC2(C)C`, the Potency entry is “inactive”.

Consider `CCC(=O)N1CCN(c2ccc(-n3c(=O)ccc4cnc5ccc(-c6cnc7ccccc7c6)cc5c43)cc2C(F)(F)F)CC1`, for which the Potency entry is “inactive”.

With `CCCCn1c(=O)n(Cc2ccccc2F)c(=O)c2[nH]c(Cc3ccc(NC(C)=O)cc3)nc21`, the Potency entry was “inactive”.

As to `C=CC(=O)Nc1cccc(Sc2nc(Nc3ccc(N4CCN(C)CC4)cc3)ncc2Cl)c1`, the “activity change, negative = inhibition” value is -8.68% (inactive).

For the compound `C[C@H]1O[C@@H](n2cc(F)c(=O)[nH]c2=O)[C@H](O)[C@H]1O`, the “activity change, negative = inhibition” value is 1.66% (inactive).

As to `O=C(NC[C@H](O)CO)c1ccncc1Nc1ccc(I)cc1F`, the “activity change, negative = inhibition” value was 4.15% (inactive).

For `CN1CC(=O)NC1=NC(=O)Nc1cccc(Cl)c1`, the “activity change, negative = inhibition” value is 0.915% (inactive).

For `O=c1[nH]c(=O)n([C@H]2C[C@@H](O)[C@@H](CO)O2)cc1I`, the “activity change, negative = inhibition” value is 6.4% (inactive).

As for `CCOc1ccccc1N=Nc1c(C)[nH]n(-c2nc(-c3ccccc3)cs2)c1=O`, the “activity change, negative = inhibition” value was -3.21% (inactive).

Regarding `CO[C@@H]1C(N(C)C(=O)c2ccccc2)C[C@H]2O[C@]1(C)n1c3ccccc3c3c4c(c5c6ccccc6n2c5c31)C(=O)NC4=O` (stereo not given in full), the Potency was 19.2 µM (active).

As to `Cc1ccc2c(=O)c3cccc(CC(=O)O)c3oc2c1C`, the “activity change, negative = inhibition” value was 0.476% (inactive).

With `CN(CC=CC#CC(C)(C)C)Cc1cccc2ccccc12`, the “activity change, negative = inhibition” value is -2% (inactive).

Turning to `C=CC[N+]1([C@H]2C[C@H]3[C@@H]4CC[C@H]5C[C@H](O)[C@@H](N6CCOCC6)C[C@]5(C)[C@@H]4CC[C@]3(C)[C@H]2OC(C)=O)CCCC1`, the “activity change, negative = inhibition” value is -0.125% (inactive).

Consider `Cc1cnc(-c2cc(N3CCN(C(=O)CCS(C)(=O)=O)CC3)ncc2Cl)c(C)c1`, for which the Potency result is “inactive”.

With `CO[C@H]1C=CO[C@@]2(C)Oc3c(C)c(O)c4c(O)c(c(C=NN5CCN(C)CC5)c(O)c4c3C2=O)NC(=O)C(C)=CC=C[C@H](C)[C@H](O)[C@@H](C)[C@@H](O)[C@@H](C)[C@H](OC(C)=O)[C@H]1C`, the activity change, negative = inhibition is -2.55% [at 12.4 µM] (inactive).

As for `CCNC(=O)Nc1ccc(Oc2ncnc(N)c2C=NOC)cc1Cl`, the “activity change, negative = inhibition” value was -1.25% (inactive).

Take `C=C1[C@H](n2cnc3c(=O)[nH]c(N)nc32)C[C@H](O)[C@H]1CO`: the “activity change, negative = inhibition” value was 2.45% (inactive).

As for `O=C1C(CCC(O)c2ccc(F)cc2)C(c2ccc(O)cc2)N1c1ccc(F)cc1` (stereo not given), the “activity change, negative = inhibition” value is -6.43% (inactive).

With `CCCCC[C@H](O)C=C[C@H]1[C@H](O)CC(=O)[C@H]1CCCCCCC(=O)O`, the “activity change, negative = inhibition” value is -8.85% (inactive).

For the compound `Cc1c(C(=O)Nc2ccc(N3C[C@@H](C)O[C@@H](C)C3)nc2)cccc1-c1ccc(OC(F)(F)F)cc1`, the Potency result is “inactive”.
